Here are results for 40 compounds from PubChem BioAssay (Tox21).

Where “and” joins values, the source holds several entries; their conditions need not be identical. Equal entries are not always repeated. Records with an inconclusive call do not appear. Where a call stands in place of a potency, no number is given. Where a structure was tested more than once in an assay, its records may differ in their call. Calls of active or inactive are those of the source. The call rests on the fitted dose curve; in most records, active means well fitted cell-killing curve with a large enough effect in the repeat runs; inconclusive means weak or mixed curves, or effect the other way; inactive means no such curve, though single readings can be large or run the other way.
Potency means the concentration at half of the fitted maximal effect.

A short description of the test: qHTS assay for identifying genotoxic compounds that show differential cytotoxicity against isogenic chicken DT40 cell lines with known DNA damage response pathways - wild type cell line (AID 743012). Further: nearly all actives have a fitted effect of over 60% in size. To be noted: DT40 wild type chicken cells viability, CellTiter-Glo, 40 h; series mostly up to 68.4 µM. An excerpt: U.S. Tox21 Program National Center for Advancing Translational Sciences [NCATS] NIH Chemical Genomics Center [NCGC] U.S. Environmental Protection Agency [EPA] National Institutes of Environmental Health Sciences [NIEHS] National Toxicology Program [NTP] U.S. Food and Drug Administration [FDA] Tox21 Assay Overview: DNA repair pathways play a critical role in cellular homeostasis by repairing DNA damage induced by endogenous processes and xenobiotics. Isogenic chicken DT40 cell lines deficient in different DNA repair pathways can be used to identify genotoxic compounds and aid in characterizing the nature of the DNA damage induced. Two DNA repair-deficient cell lines with disrupted genes, Rad54/Ku70 or Rev3, were used to screen the Tox21 10K compound library. Possible genotoxicity was based on the presence of a significant increase in cytotoxicity in one or more of the DNA repair-deficient cell lines compared to that observed in the parental DNA repair-proficient cell line. CellTiter Glo viability assay (Promega, Madison, WI) was used to measure cell viability in these cells after compound treatment. This assay includes the data from the wild type cell line.
Tox21 Assay Protocol Summary: 300 DT40 wild type cells in 5 uL/well were dispensed into white, solid-bottom 1536-well plates using a Multidrop Combi (ThermoFisher Scientific, Waltham, MA) dispenser. After the assay plates were incubated at 37 C/5% CO2 for approximately 0.5 hour, 23 nL of compounds dissolved in DMSO, positive controls or DMSO only was transferred into the assay plate by a pintool work station (Kalypsys, San Diego, CA). The assay plates were incubated at 37 C/5% CO2 for 40 hours. After 5 uL per well of CellTiter-Glo reagent was added into each well of the assay plates, the plates were incubated for 30 min at room temperature and the luminescence intensity of the plates was measured using a ViewLux (PerkinElmer, Shelton, CT) plate reader.
A general note: qHTS replaces the single test concentration by a dilution series.
In the case of `COC(=O)c1ccccc1C(=O)OC`, the Potency result is “inactive”.
Turning to `CC(C)(C)OOC(C)(C)C`, the Potency entry is “inactive”.
Next, `CCCN(CCC)c1c([N+](=O)[O-])cc(C(F)(F)F)cc1[N+](=O)[O-]`: “inactive”; `CC(Br)C(=O)O` (stereo not given): “inactive”; `CC(C)(C)OOC(=O)c1ccccc1`: “inactive”.
`CCOP(OCC)OCC`: the Potency result was “inactive”.
Regarding `CC(C)OC(=O)Nc1ccccc1`, the Potency entry is “inactive”.
Take `CCC[CH2][Sn]([Cl])([Cl])[Cl]`: the Potency result was “inactive”.
Take `Cc1ccc(N)cc1Cl`: the Potency result is “inactive”.
Take `O=S(=O)(c1ccc(O)cc1)c1ccc(O)cc1`: the Potency entry was “inactive”.
In the case of `Cc1[nH]c(=O)n(C(C)(C)C)c(=O)c1Cl`, the Potency entry is “inactive”.
With `CCOP(=S)(OCC)SCCSCC`, the Potency entry is “inactive”.
Take `[N-]=[N+]=[N-]`: the Potency result is “inactive”.
Turning to `CN(N=O)c1ccccc1`, the Potency entry is “inactive”.
Next, `Cc1cc(Cl)ccc1O`: “inactive”.
Take `COC(=O)NS(=O)(=O)c1ccc(N)cc1`: the Potency result is “inactive”.
Regarding `c1ccc(OP(Oc2ccccc2)Oc2ccccc2)cc1`, the Potency entry is “inactive”.
In the case of `O=[N+]([O-])c1ccc(Oc2ccc(Cl)cc2Cl)cc1`, the Potency entry was “inactive and 61.1 µM (active)”.
Turning to `CCc1cccc(C)c1N(C(=O)CCl)C(C)COC` (stereo not given), the Potency is 40.8 µM (active) and 10.9 µM (active).
As for `CCCCCCCCCl`, the Potency result was “inactive”.
Take `C1CN2CCN1CC2`: the Potency entry is “inactive”.
For the compound `c1ccc2c(c1)oc1ccccc12`, the Potency entry was “inactive”.
With `CCC[N+](=O)[O-]`, the Potency result is “inactive”.
For `c1ccc(-c2ccccc2)cc1`, the Potency entry was “inactive”.
Consider `CCCCCOC(=O)c1ccccc1C(=O)OCCCCC`, for which the Potency entry was “inactive and 61.1 µM (active)”.
Take `CCCCN(CCCC)SN(C)C(=O)Oc1cccc2c1OC(C)(C)C2`: the Potency is 30.6 µM (active).
`CCCCOC(=O)c1ccccc1C(=O)OCCCC`: the Potency is 24.3 µM (active).
Regarding `Cc1cccc([N+](=O)[O-])c1`, the Potency result is “inactive”.
On to `C=CCO`, for which the Potency entry is “inactive”.
Regarding `O=Cc1cccc(Oc2ccccc2)c1`, the Potency entry was “inactive”.
In the case of `BrCCBr`, the Potency entry was “inactive”.
As to `Clc1cccc(Cl)c1Cl`, the Potency entry is “inactive”.
As for `ClCCBr`, the Potency result was “inactive”.
As to `O=c1n(Cl)c(=O)n(Cl)c(=O)n1Cl`, the Potency entry is “inactive”.
Next, `CC(C)NC(=O)N1CC(=O)N(c2cc(Cl)cc(Cl)c2)C1=O`: “inactive”; `c1ccc2c(c1)Oc1ccccc1O2`: “inactive”.
With `COC(=O)c1ccccc1N`, the Potency result was “inactive”.
For `ClCc1cccnc1`, the Potency entry is “inactive”.
Consider `O=C1CCCN1`, for which the Potency entry is “inactive”.
Regarding `CC(C)OC(=O)Nc1cccc(Cl)c1`, the Potency entry was “inactive”.
